Data reported in the supplement of paper PMC4466140.

molecular target: AgAbp1; experiment: SPOT peptide array binding signal intensity (averaged, normalized) (arbitrary units (background-subtracted, floor 0; scale differs between SH3 domains)); higher = stronger binding of the SH3 domain to the peptide
Summary of the method: (§1)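 GST-SH3 fusions from four yeast species, purified on glutathione Sepharose, were incubated at 10 μg/ml overnight at 4°C on membranes of synthetic 15-mer peptides in which cysteines were replaced with serines. Binding signal is the normalized, background-subtracted spot intensity averaged over replicates, in domain-specific arbitrary units.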

Row | Binder | SPOT peptide array binding signal intensity
1 | VPVAPPPPPASLGQS | ≤ 0

molecular target: AgBbc1; experiment: as above
Summary of the method: as §1

Row | Binder | SPOT peptide array binding signal intensity
2 | VPVAPPPPPASLGQS | ≤ 0

molecular target: AgBem1-D1; experiment: as above
Summary of the method: as §1

Row | Binder | SPOT peptide array binding signal intensity
3 | VPVAPPPPPASLGQS | 15

molecular target: AgBzz1-D1; experiment: as above
Summary of the method: as §1

Row | Binder | SPOT peptide array binding signal intensity
4 | VPVAPPPPPASLGQS | 0.5

molecular target: AgBzz1-D2; experiment: as above
Summary of the method: as §1

Row | Binder | SPOT peptide array binding signal intensity
5 | VPVAPPPPPASLGQS | ≤ 0

molecular target: AgCyk3; experiment: as above
Summary of the method: as §1

Row | Binder | SPOT peptide array binding signal intensity
6 | VPVAPPPPPASLGQS | ≤ 0

molecular target: AgFus1; experiment: as above
Summary of the method: as §1

Row | Binder | SPOT peptide array binding signal intensity
7 | VPVAPPPPPASLGQS | ≤ 0

molecular target: AgHof1; experiment: as above
Summary of the method: as §1

Row | Binder | SPOT peptide array binding signal intensity
8 | VPVAPPPPPASLGQS | ≤ 0

molecular target: AgHse1; experiment: as above
Summary of the method: as §1

Row | Binder | SPOT peptide array binding signal intensity
9 | VPVAPPPPPASLGQS | 17

molecular target: AgLsb1; experiment: as above
Summary of the method: as §1

Row | Binder | SPOT peptide array binding signal intensity
10 | VPVAPPPPPASLGQS | 0.25

molecular target: AgLsb4; experiment: as above
Summary of the method: as §1

Row | Binder | SPOT peptide array binding signal intensity
11 | VPVAPPPPPASLGQS | ≤ 0

molecular target: AgMyo5; experiment: as above
Summary of the method: as §1

Row | Binder | SPOT peptide array binding signal intensity
12 | VPVAPPPPPASLGQS | 4.25

molecular target: AgNbp2; experiment: as above
Summary of the method: as §1

Row | Binder | SPOT peptide array binding signal intensity
13 | VPVAPPPPPASLGQS | ≤ 0

molecular target: AgRvs167; experiment: as above
Summary of the method: as §1

Row | Binder | SPOT peptide array binding signal intensity
14 | VPVAPPPPPASLGQS | 3

molecular target: AgSho1; experiment: as above
Summary of the method: as §1

Row | Binder | SPOT peptide array binding signal intensity
15 | VPVAPPPPPASLGQS | ≤ 0

molecular target: AgSla1-D1-D2; experiment: as above
Summary of the method: as §1

Row | Binder | SPOT peptide array binding signal intensity
16 | VPVAPPPPPASLGQS | 6

molecular target: AgSla1-D3; experiment: as above
Summary of the method: as §1

Row | Binder | SPOT peptide array binding signal intensity
17 | VPVAPPPPPASLGQS | 1

molecular target: CaAbp1-D1; experiment: as above
Summary of the method: as §1

Row | Binder | SPOT peptide array binding signal intensity
18 | VPVAPPPPPASLGQS | 2

molecular target: CaAbp1-D2; experiment: as above
Summary of the method: as §1

Row | Binder | SPOT peptide array binding signal intensity
19 | VPVAPPPPPASLGQS | 4

molecular target: CaBbc1; experiment: as above
Summary of the method: as §1

Row | Binder | SPOT peptide array binding signal intensity
20 | VPVAPPPPPASLGQS | 0.5

molecular target: CaBem1-D1; experiment: as above
Summary of the method: as §1

Row | Binder | SPOT peptide array binding signal intensity
21 | VPVAPPPPPASLGQS | ≤ 0

molecular target: CaBzz1-D1; experiment: as above
Summary of the method: as §1

Row | Binder | SPOT peptide array binding signal intensity
22 | VPVAPPPPPASLGQS | 89

molecular target: CaBzz1-D2; experiment: as above
Summary of the method: as §1

Row | Binder | SPOT peptide array binding signal intensity
23 | VPVAPPPPPASLGQS | 9.5

molecular target: CaCyk3; experiment: as above
Summary of the method: as §1

Row | Binder | SPOT peptide array binding signal intensity
24 | VPVAPPPPPASLGQS | ≤ 0

molecular target: CaFus1; experiment: as above
Summary of the method: as §1

Row | Binder | SPOT peptide array binding signal intensity
25 | VPVAPPPPPASLGQS | 16

molecular target: CaHof1; experiment: as above
Summary of the method: as §1

Row | Binder | SPOT peptide array binding signal intensity
26 | VPVAPPPPPASLGQS | ≤ 0

molecular target: CaHse1; experiment: as above
Summary of the method: as §1

Row | Binder | SPOT peptide array binding signal intensity
27 | VPVAPPPPPASLGQS | ≤ 0

molecular target: CaLsb1; experiment: as above
Summary of the method: as §1

Row | Binder | SPOT peptide array binding signal intensity
28 | VPVAPPPPPASLGQS | 0.75

molecular target: CaLsb4; experiment: as above
Summary of the method: as §1

Row | Binder | SPOT peptide array binding signal intensity
29 | VPVAPPPPPASLGQS | ≤ 0

molecular target: CaMyo5; experiment: as above
Summary of the method: as §1

Row | Binder | SPOT peptide array binding signal intensity
30 | VPVAPPPPPASLGQS | 13.5

molecular target: CaNbp2; experiment: as above
Summary of the method: as §1

Row | Binder | SPOT peptide array binding signal intensity
31 | VPVAPPPPPASLGQS | 17.5

molecular target: CaRvs167; experiment: as above
Summary of the method: as §1

Row | Binder | SPOT peptide array binding signal intensity
32 | VPVAPPPPPASLGQS | ≤ 0

molecular target: CaRvs167-3; experiment: as above
Summary of the method: as §1

Row | Binder | SPOT peptide array binding signal intensity
33 | VPVAPPPPPASLGQS | 1.5

molecular target: CaSho1; experiment: as above
Summary of the method: as §1

Row | Binder | SPOT peptide array binding signal intensity
34 | VPVAPPPPPASLGQS | 28

molecular target: CaSla1-D1-D2; experiment: as above
Summary of the method: as §1

Row | Binder | SPOT peptide array binding signal intensity
35 | VPVAPPPPPASLGQS | ≤ 0

molecular target: CaSla1-D3; experiment: as above
Summary of the method: as §1

Row | Binder | SPOT peptide array binding signal intensity
36 | VPVAPPPPPASLGQS | ≤ 0

molecular target: ScAbp1; experiment: as above
Summary of the method: as §1

Row | Binder | SPOT peptide array binding signal intensity
37 | VPVAPPPPPASLGQS | 0.5

molecular target: ScBbc1; experiment: as above
Summary of the method: as §1

Row | Binder | SPOT peptide array binding signal intensity
38 | VPVAPPPPPASLGQS | 2.5

molecular target: ScBem1-D1; experiment: as above
Summary of the method: as §1

Row | Binder | SPOT peptide array binding signal intensity
39 | VPVAPPPPPASLGQS | 0.5

molecular target: ScBzz1-D1; experiment: as above
Summary of the method: as §1

Row | Binder | SPOT peptide array binding signal intensity
40 | VPVAPPPPPASLGQS | 3

molecular target: ScBzz1-D2; experiment: as above
Summary of the method: as §1

Row | Binder | SPOT peptide array binding signal intensity
41 | VPVAPPPPPASLGQS | 8.5

molecular target: ScCyk3; experiment: as above
Summary of the method: as §1

Row | Binder | SPOT peptide array binding signal intensity
42 | VPVAPPPPPASLGQS | ≤ 0

molecular target: ScFus1; experiment: as above
Summary of the method: as §1

Row | Binder | SPOT peptide array binding signal intensity
43 | VPVAPPPPPASLGQS | ≤ 0

molecular target: ScHof1; experiment: as above
Summary of the method: as §1

Row | Binder | SPOT peptide array binding signal intensity
44 | VPVAPPPPPASLGQS | ≤ 0

molecular target: ScHse1; experiment: as above
Summary of the method: as §1

Row | Binder | SPOT peptide array binding signal intensity
45 | VPVAPPPPPASLGQS | 4

molecular target: ScLsb1; experiment: as above
Summary of the method: as §1

Row | Binder | SPOT peptide array binding signal intensity
46 | VPVAPPPPPASLGQS | ≤ 0

molecular target: ScLsb2; experiment: as above
Summary of the method: as §1

Row | Binder | SPOT peptide array binding signal intensity
47 | VPVAPPPPPASLGQS | ≤ 0

molecular target: ScLsb3; experiment: as above
Summary of the method: as §1

Row | Binder | SPOT peptide array binding signal intensity
48 | VPVAPPPPPASLGQS | ≤ 0

molecular target: ScLsb4; experiment: as above
Summary of the method: as §1

Row | Binder | SPOT peptide array binding signal intensity
49 | VPVAPPPPPASLGQS | 4

molecular target: ScMyo3; experiment: as above
Summary of the method: as §1

Row | Binder | SPOT peptide array binding signal intensity
50 | VPVAPPPPPASLGQS | 372

molecular target: ScMyo5; experiment: as above
Summary of the method: as §1

Row | Binder | SPOT peptide array binding signal intensity
51 | VPVAPPPPPASLGQS | 91

molecular target: ScNbp2; experiment: as above
Summary of the method: as §1

Row | Binder | SPOT peptide array binding signal intensity
52 | VPVAPPPPPASLGQS | ≤ 0

molecular target: ScPex13; experiment: as above
Summary of the method: as §1

Row | Binder | SPOT peptide array binding signal intensity
53 | VPVAPPPPPASLGQS | ≤ 0

molecular target: ScRvs167; experiment: as above
Summary of the method: as §1

Row | Binder | SPOT peptide array binding signal intensity
54 | VPVAPPPPPASLGQS | ≤ 0

molecular target: ScSho1; experiment: as above
Summary of the method: as §1

Row | Binder | SPOT peptide array binding signal intensity
55 | VPVAPPPPPASLGQS | 3

molecular target: ScSla1-D1-D2; experiment: as above
Summary of the method: as §1

Row | Binder | SPOT peptide array binding signal intensity
56 | VPVAPPPPPASLGQS | ≤ 0

molecular target: ScSla1-D3; experiment: as above
Summary of the method: as §1

Row | Binder | SPOT peptide array binding signal intensity
57 | VPVAPPPPPASLGQS | 1.5

molecular target: SpAbp1-D1; experiment: as above
Summary of the method: as §1

Row | Binder | SPOT peptide array binding signal intensity
58 | VPVAPPPPPASLGQS | ≤ 0

molecular target: SpBbc1; experiment: as above
Summary of the method: as §1

Row | Binder | SPOT peptide array binding signal intensity
59 | VPVAPPPPPASLGQS | ≤ 0

molecular target: SpBzz1-D1; experiment: as above
Summary of the method: as §1

Row | Binder | SPOT peptide array binding signal intensity
60 | VPVAPPPPPASLGQS | 237

molecular target: SpBzz1-D2; experiment: as above
Summary of the method: as §1

Row | Binder | SPOT peptide array binding signal intensity
61 | VPVAPPPPPASLGQS | 1.25

molecular target: SpCyk3; experiment: as above
Summary of the method: as §1

Row | Binder | SPOT peptide array binding signal intensity
62 | VPVAPPPPPASLGQS | ≤ 0

molecular target: SpHof1; experiment: as above
Summary of the method: as §1

Row | Binder | SPOT peptide array binding signal intensity
63 | VPVAPPPPPASLGQS | ≤ 0

molecular target: SpHof1-2; experiment: as above
Summary of the method: as §1

Row | Binder | SPOT peptide array binding signal intensity
64 | VPVAPPPPPASLGQS | ≤ 0

molecular target: SpHof1-3; experiment: as above
Summary of the method: as §1

Row | Binder | SPOT peptide array binding signal intensity
65 | VPVAPPPPPASLGQS | 0.5

molecular target: SpHse1; experiment: as above
Summary of the method: as §1

Row | Binder | SPOT peptide array binding signal intensity
66 | VPVAPPPPPASLGQS | 1

molecular target: SpLsb1; experiment: as above
Summary of the method: as §1

Row | Binder | SPOT peptide array binding signal intensity
67 | VPVAPPPPPASLGQS | ≤ 0

molecular target: SpLsb4; experiment: as above
Summary of the method: as §1

Row | Binder | SPOT peptide array binding signal intensity
68 | VPVAPPPPPASLGQS | ≤ 0

molecular target: SpMyo1; experiment: as above
Summary of the method: as §1

Row | Binder | SPOT peptide array binding signal intensity
69 | VPVAPPPPPASLGQS | 49.8

molecular target: SpNbp2; experiment: as above
Summary of the method: as §1

Row | Binder | SPOT peptide array binding signal intensity
70 | VPVAPPPPPASLGQS | 1.5

molecular target: SpPex13; experiment: as above
Summary of the method: as §1

Row | Binder | SPOT peptide array binding signal intensity
71 | VPVAPPPPPASLGQS | ≤ 0

molecular target: SpRvs167; experiment: as above
Summary of the method: as §1

Row | Binder | SPOT peptide array binding signal intensity
72 | VPVAPPPPPASLGQS | 3.33

molecular target: SpSla1-D1-D2; experiment: as above
Summary of the method: as §1

Row | Binder | SPOT peptide array binding signal intensity
73 | VPVAPPPPPASLGQS | ≤ 0

molecular target: SpSla1-D3; experiment: as above
Summary of the method: as §1

Row | Binder | SPOT peptide array binding signal intensity
74 | VPVAPPPPPASLGQS | ≤ 0
